# Source: PubChem BioAssay (Tox21)
# Where “and” joins values, the source holds several entries; their conditions need not be identical. Identical values can stand only once. Calls of active or inactive are those of the source. Entries that show only a call come without a potency. Calls come from the whole dose curve; as a rule, active = well fitted curve in the direction sought with a large enough effect in the repeat runs; inconclusive = weak or mixed curves; inactive = flat fitted curve, though single readings scatter.
# Assay: qHTS assay to test for compound auto fluorescence at 590 nm (red) in HEK293 cell free culture (AID 720683)
# Settings: cell-free medium autofluorescence, Ex540/Em590 red; series mostly up to 91.3 µM
# Text: U.S. Tox21 Program National Center for Advancing Translational Sciences [NCATS] NIH Chemical Genomics Center [NCGC] U.S. Environmental Protection Agency [EPA] National Institutes of Environmental Health Sciences [NIEHS] National Toxicology Program [NTP] U.S. Food and Drug Administration [FDA] Tox21 Assay Overview: Compound auto fluorescence often interferes with screening of the compound library against various biological targets and signaling pathways. Some of these compounds may have fluorophoric properties. Such properties may interfere with the assay outputs resulting in false positives and/or negatives. To decrease such complications and ensure the compound activities are relevant in terms of biological response, the Tox21 10K compound library was screened for auto fluorescence. From the fluorophores used as reporter signals in our screening assays, the auto fluorescence equivalencies of compounds against three fluorophores have been evaluated: Triamterene, Fluorescein and Rose Bengal sodium for blue, green and red fluorescence, respectively. The fluorescence intensities were measured using Excitation/Emission wavelengths at 405/460nm, 485/535nm and 540/590nm for blue, green and red labels, respectively. This assay includes the red fluorescence data.
# Tox21 Assay Protocol Summary: 5 uL of culture medium (DMEM containing 10% FBS) per well was dispensed into black wall/clear bottom 1536-well plates using a Multidrop Combi Dispenser (ThermoFisher Scientific, Waltham, MA). After 23 nL compound or DMSO vehicle was transferred into assay plate by a pintool work station (Kalypsys, San Diego, CA), fluorescence intensities in the assay plates were measured by an Envision (PerkinElmer, Shelton, CT) plate reader using three labels for measuring blue, green and red fluorescence at […] 460, 535 and 590nm respectively.
# Potency is the fitted concentration of half-maximal effect; tags give direction and shape of the fitted curve or compound fluorescence and quenching.
row,Compound,Potency
1,NCCS(=O)(=O)O,inactive
2,COCCOCCOCCO,inactive
3,CC[C@]12CCCN3CCc4c(n(c5ccccc45)[C@@](O)(C(=O)OC)C1)[C@@H]32,inactive
4,C=CCNCC=C,inactive
5,CC(=O)[C@H]1CC[C@H]2[C@@H]3CC=C4C[C@@H](O)CC[C@]4(C)[C@H]3CC[C@]12C,inactive
6,CNC[C@H](O)c1ccc(O)c(O)c1,inactive
7,CN1CCOCC1,inactive
8,CCCCCCCC/C=C\CCCCCCCC(=O)O,inactive
9,CC1(C)C(C=C(Cl)Cl)C1C(=O)OCc1cccc(Oc2ccccc2)c1 (stereo not given),inactive
10,CC(=O)OC(C)C,inactive
11,Cc1ccc(C(C)(C)C)c(O)c1,inactive
12,CC1(C)OC(=O)NC1=O,inactive
13,FC(F)(F)C(Cl)Br (stereo not given),inactive
14,CC(=O)Oc1c(C)c(C)c2c(c1C)CC[C@@](C)(CCC[C@H](C)CCC[C@H](C)CCCC(C)C)O2,inactive
15,CC1=CC(C)(C)Nc2ccccc21,inactive
16,CC1(C)O[C@@H]2C[C@H]3[C@@H]4C[C@H](F)C5=CC(=O)C=C[C@]5(C)[C@@]4(F)[C@@H](O)C[C@]3(C)[C@]2(C(=O)CO)O1,inactive
17,[Na+],inactive
18,CC(=O)O[C@]1(C(C)=O)CC[C@H]2[C@@H]3C=C(Cl)C4=CC(=O)CC[C@]4(C)[C@H]3CC[C@@]21C,inactive
19,c1ccc2c(c1)[nH]c1ccccc12,inactive
20,Oc1ccc(C(c2ccc(O)cc2)C(Cl)(Cl)Cl)cc1,inactive

row,Compound,Potency
1,C1COCCN1,inactive
2,Cc1ccc(S(=O)(=O)NCl)cc1,inactive
3,Nc1cc(Cl)c(N)c(Cl)c1,inactive
4,O=C1OC2(c3ccccc31)c1cc(I)c(O)c(I)c1Oc1c2cc(I)c(O)c1I,11.2 µM [fluorescent] (active) and 17.8 µM [fluorescent] (active)
5,CC(=O)Nc1ccc2c(c1)Cc1cc(NC(C)=O)ccc1-2,inactive
6,OC[C@@H](O)[C@@H](O[C@@H]1O[C@H](CO)[C@H](O)[C@H](O)[C@H]1O)[C@H](O)[C@@H](O)CO,inactive
7,C1CN(SSN2CCOCC2)CCO1,inactive
8,Nc1ccc2c(c1)C(=O)c1ccccc1C2=O,inactive
9,CCC/C=C/C=O,inactive
10,Clc1ccc(Sc2cc(Cl)c(Cl)cc2Cl)cc1,inactive
11,CC(C)(Oc1ccc(Cl)cc1)C(=O)O,inactive
12,[O-]/[N+](=N\O)c1ccccc1,inactive
13,C[N+](C)(C)CCO,inactive
14,CC(C)[C@@H]1CC[C@@H](C)CC1=O,inactive
15,OCCNCCO,inactive
16,COc1cc([C@H]2Oc3cc([C@H]4Oc5cc(O)cc(O)c5C(=O)[C@@H]4O)ccc3O[C@@H]2CO)ccc1O,inactive
17,CCCCCCCCCCCCO,inactive
18,CCCCCCCCCCC(CO)CCCCCCCC (stereo not given),inactive
19,CN(C)/N=N/c1nc[nH]c1C(N)=O,inactive
20,ClC/C=C/CCl,inactive
